We go through 14 compounds from PubChem BioAssay.

A short description of assay [1]: inhibitors of TNFa-induced NFkB p65 translocation, primary screen, imaging, HUVEC, MLSMR starter and 10KST1 sets (AID 438;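 active = inhibition above 20% together with a positive visual image hit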;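 also: compound added about 3h40 before a 20 min TNFalpha stimulation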;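 as to inhibition: signal is the nuclear over cytoplasmic p65 intensity ratio per well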). The settings on record: HUVEC TNFa-induced p65 nuclear translocation; cell count: measured here: nuclei count (cytotoxicity indicator), at 2.08 µM; inhibition: at 2 µM, stronger effect = higher value, 0% TNFa-plus-vehicle, 100% no-TNFa wells.
Assay [2] in a line: inhibitors of mutant huntingtin aggregation, primary screen, imaging, exon1htt(103Q)mCFP cells, high-content imaging (AID 483;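 active = visual image review flags a hit and inhibition of aggregation exceeds 20%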;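 also: compound exposure lasted 3 days before fixation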;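 as to nuclei count: percent of the per-plate median nuclei count of sample wells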). The settings on record: exon1htt(103Q)mCFP cell line, aggregate imaging, at 2 µM; inhibition of aggregation: stronger effect = higher value; nuclei count: measured here: cell count, toxicity.
Assay [3] can be described thus: inhibitors of E-selectin induction by TNFa, primary screen, imaging, HUVEC, immunofluorescence, MLSMR starter and 10KST1 sets (AID 487).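 As to inhibition: signal is fraction of cell area covered by stained E-selectin grains.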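 As to nuclei count: 100% = median nuclei count of all wells on the same plate.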 The settings on record: HUVEC TNFalpha-induced E-selectin immunofluorescence imaging, at 2 µM; inhibition: stronger effect = higher value; nuclei count: measured here: cell number, toxicity.
In assay [4] the target is Voltage-gated potassium channel subunit beta-2 (Rattus norvegicus) (UniProt P62483). Put plainly: KvBeta enzyme negative modulators, primary screen, biochemical, NADPH fluorescence (AID 622;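 active = fluorescence slope higher than the sample average by over 3 SD, cut at about -0.22 in these data, passing the limit was not always enough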;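 also: slope of raw intensity against log time taken from 70 to 1610 s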). The settings on record: recombinant KvBeta, 4-cyanobenzaldehyde reduction, at 10 µM, stronger effect = higher value.
For assay [5] the target is unchanged. Kind of assay: KvBeta positive modulators, primary screen, biochemical, NADPH fluorescence (AID 623;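 active = NADPH fluorescence slope more negative than the mean of all samples by about 3 SD, 99.7% confidence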;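 also: fluorescence intensity change per second fitted from 20 to 320 s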). The settings on record: Recombinant KvBeta, NADPH fluorescence decrease slope, 10 min; at 10 µM; stronger effect = lower value.
For assay [6], the target named is Alpha-2C adrenergic receptor (Homo sapiens) (UniProt P18825). Kind of assay: modulators of alpha2C/GIRK thallium flux, primary screen, cell-based, HEK293 alpha2C/GIRK1/2 (AID 624;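 active = fluorescence slope after compound addition differing from the mean of all screened samples at 99.7% confidence, in either direction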;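 also: slope of fluorescence ratio to pre-addition baseline per second over 15 to 24 s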). The following applies: thallium flux BTC fluorescence, at 10 µM, actives lie on both sides.
Assay [7] is described as follows: inhibitors of Sendai virus-induced IRF3 signaling, primary screen, TLR/RLR signaling modifier project, cell-based, Sendai virus stimulus, luciferase, 10K MLSCN set (AID 602276;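 active = inhibition at or above 50% at 10 µM; inactive = inhibition below 50%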;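 also: firefly luciferase from ISG56 promoter only with Renilla not read in this screen; 0% = Sendai virus plus DMSO and 100% = medium plus DMSO without virus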). The following applies: HEK293 RL24 IRF3 luciferase reporter, at 10 µM, stronger effect = higher value.
Assay [8] in a line: inhibitors of poly I:C-induced TLR3 signaling, primary screen, cell-based, poly I:C stimulus, luciferase, 10K MLSCN set (AID 602277;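 active = inhibition of the reporter signal at or above 50%; inactive = inhibition below 50%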). The following applies: HEK293-TLR3 RL24 IRF3 luciferase reporter, at 10 µM, stronger effect = higher value. (Reporter assays use an easily measured gene product as a stand-in for the process of interest.)

Active and inactive are the calls of the source.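 The calls were made as follows, unless noted: active = visually confirmed hit in the image check and inhibition above 20%; inconclusive = visually confirmed hit but inhibition not above 20%; inactive = no visual hit in the image check.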

Alpha-2C adrenergic receptor (Homo sapiens), sequence (P18825 whole entry, looked up): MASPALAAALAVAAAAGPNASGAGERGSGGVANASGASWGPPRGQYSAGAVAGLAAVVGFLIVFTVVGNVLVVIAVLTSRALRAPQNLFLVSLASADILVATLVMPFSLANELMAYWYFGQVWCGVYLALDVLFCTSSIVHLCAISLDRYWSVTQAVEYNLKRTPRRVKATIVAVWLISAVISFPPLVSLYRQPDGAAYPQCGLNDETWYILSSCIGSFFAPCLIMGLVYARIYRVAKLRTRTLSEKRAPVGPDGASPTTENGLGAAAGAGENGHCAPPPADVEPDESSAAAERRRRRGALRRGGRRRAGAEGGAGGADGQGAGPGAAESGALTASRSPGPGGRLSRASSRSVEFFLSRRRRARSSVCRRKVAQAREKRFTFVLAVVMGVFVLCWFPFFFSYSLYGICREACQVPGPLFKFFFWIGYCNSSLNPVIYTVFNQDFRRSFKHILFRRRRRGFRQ
Voltage-gated potassium channel subunit beta-2 (Rattus norvegicus), sequence (P62483 whole entry, looked up): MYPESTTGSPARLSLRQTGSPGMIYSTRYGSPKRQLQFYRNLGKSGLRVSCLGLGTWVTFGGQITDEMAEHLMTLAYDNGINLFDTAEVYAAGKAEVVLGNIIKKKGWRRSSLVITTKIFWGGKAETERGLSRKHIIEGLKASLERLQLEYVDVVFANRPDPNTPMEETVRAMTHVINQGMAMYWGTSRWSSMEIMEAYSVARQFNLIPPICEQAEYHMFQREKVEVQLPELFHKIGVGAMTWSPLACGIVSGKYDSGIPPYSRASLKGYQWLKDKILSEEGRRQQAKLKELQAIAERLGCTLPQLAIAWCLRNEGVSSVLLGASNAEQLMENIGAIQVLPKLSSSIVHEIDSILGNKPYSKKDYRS

On to `Cc1cc(C)n(-c2nc(C)nc3sc4c(c23)CCC(C)C4)n1` (centres undefined), for which, in assay [1], the cell count was determined as 564. For the same compound, the inhibition in assay [1] was -8.4% (inactive); in assay [3] it was -88% (inactive); in assay [7] it was -1.01% (inactive); in assay [8], 32.1% (inactive). For the same compound, the inhibition of aggregation in assay [2] was -2% (inactive). For the same compound, the figures for the nuclei count in assay [2] and in assay [3] were 93.8% and 121%, respectively. Moreover, the fluorescence slope in assay [4] was -0.465 (inactive). In assay [5], the NADPH fluorescence slope is 5.5e-06 (inactive). For the same compound, the slope in assay [6] was 0.00248 (inactive).

Consider `O=C(CCCCCn1c(=S)[nH]c2cc3c(cc2c1=O)OCO3)N1CCN(Cc2ccccc2)CC1`, for which the cell count in assay [1] was 494. Also, the inhibition in assay [1] is 3% (inactive); in assay [3], -25.7% (inactive); in assay [7] it was -5.45% (inactive); in assay [8], 15.2% (inactive). Moreover, in assay [2], the inhibition of aggregation was -11.1% (inactive). The nuclei count in assay [2] was found to be 100%; in assay [3] it was 113%. For the same compound, the fluorescence slope in assay [4] is -0.476 (inactive). Also, the NADPH fluorescence slope in assay [5] was 1.3e-05 (inactive). In assay [6], the slope was 0.00605 (inactive).

Take `COc1ccc(-n2c(=O)[nH]cc(C(=O)Nc3ccc(NC(C)=O)cc3)c2=O)cc1`: in assay [1], the cell count came out at 233. In addition, the inhibition in assay [1] is 7% (inactive); in assay [3], 30.3% (inactive); in assay [7] it was 9.68% (inactive); in assay [8] it was 24.1% (inactive). In addition, the inhibition of aggregation in assay [2] is 22.1% (inactive). In addition, the nuclei count came out at 49.8% in assay [2] and 85.4% in assay [3]. Further, the fluorescence slope in assay [4] was -0.629 (inactive). Besides, the NADPH fluorescence slope in assay [5] is 9.9e-06 (inactive). Also, in assay [6], the slope was 0.0073 (inactive).

As for `C=CCn1c(SCn2nnc3ccccc3c2=O)nnc1-c1ccc(Br)cc1`, the cell count in assay [1] is 447. Further, the inhibition in assay [1] was -8.7% (inactive); in assay [3] it was -30.7% (inactive); in assay [7], -1.43% (inactive); in assay [8] it was -21.1% (inactive). Further, the inhibition of aggregation in assay [2] was 6% (inactive). Moreover, the nuclei count in assay [2] amounted to 67.5%; in assay [3] it was 110%. The fluorescence slope in assay [4] is -0.328 (inactive). For the same compound, the NADPH fluorescence slope in assay [5] is -5.6e-05 (inactive). In assay [6], the slope was 0.00508 (inactive).

As to `c1cncc(-c2nnc3n2N=C(c2cccs2)CS3)c1`, the cell count in assay [1] turned out to be 523. The inhibition is 4.8% (inactive) in assay [1], -28.3% (inactive) in assay [3], 5.28% (inactive) in assay [7] and 17.3% (inactive) in assay [8]. Moreover, in assay [2], the inhibition of aggregation is 7.7% (inactive). The figures for the nuclei count in assay [2] and in assay [3] were 96.4% and 107%, respectively. In assay [4], the fluorescence slope was -0.331 (inactive). Besides, the NADPH fluorescence slope in assay [5] was 5.7e-06 (inactive). Further, the slope in assay [6] was 0.00392 (inactive).

`CC1CCC(NC(=O)C2(C)CCC(=O)N2Cc2cccnc2)CC1` (centres undefined): the cell count in assay [1] amounted to 890. For the same compound, the inhibition in assay [1] is -5.2% (inactive); in assay [3], -7.7% (inactive); in assay [7], 1.39% (inactive); in assay [8], 32.6% (inactive). For the same compound, the inhibition of aggregation in assay [2] was 18.3% (inactive). Also, the nuclei count stood at 70.4% in assay [2] and 101% in assay [3]. For the same compound, the fluorescence slope in assay [4] was -0.598 (inactive). In assay [5], the NADPH fluorescence slope was -1.4e-05 (inactive). In addition, the slope in assay [6] is 0.00748 (inactive).

For the compound `CCOC(=O)C1=C(CS(=O)(=O)c2ccc(F)c(C)c2)NC(=O)NC1c1ccc(O)c(O)c1` (centres undefined), the cell count in assay [1] stood at 619. In addition, the inhibition was -0.8% (inactive) in assay [1], -35.7% (inactive) in assay [3], -1.61% (inactive) in assay [7] and 5.18% (inactive) in assay [8]. Moreover, in assay [2], the inhibition of aggregation is 8.1% (inactive). The nuclei count in assay [2] came out at 112%; in assay [3] it was 116%. The fluorescence slope in assay [4] was -0.576 (inactive). Further, the NADPH fluorescence slope in assay [5] was -2.4e-05 (inactive). In addition, the slope in assay [6] is 0.00703 (inactive).

For `O=c1ccc(S(=O)(=O)N2CCC(Cc3ccccc3)CC2)c[nH]1`, the cell count in assay [1] worked out at 451. Also, the inhibition is 0% (inactive) in assay [1], -15.8% (inactive) in assay [3], 11.4% (inactive) in assay [7] and 31.9% (inactive) in assay [8]. Also, the inhibition of aggregation in assay [2] is -8.8% (inactive). Moreover, the nuclei count in assay [2] stood at 103%; in assay [3] it was 111%. Moreover, in assay [4], the fluorescence slope is -0.369 (inactive). Moreover, in assay [5], the NADPH fluorescence slope is -5e-05 (inactive). The slope in assay [6] is 0.00726 (inactive).

For the compound `O=C(NC1CC1)C1CCC(=O)N1C1CCCC1` (centres undefined), the cell count in assay [1] was determined as 435. The inhibition in assay [1] was -6.7% (inactive); in assay [3], -184% (inactive); in assay [7], 7.79% (inactive); in assay [8] it was 14.9% (inactive). The inhibition of aggregation in assay [2] was -18.4% (inactive). Further, the nuclei count in assay [2] was 119%; in assay [3], 246%. Besides, in assay [4], the fluorescence slope is -0.47 (inactive). Further, the NADPH fluorescence slope in assay [5] is 2.9e-05 (inactive). In assay [6], the slope was 0.00569 (inactive).

`COc1cc(NC(=O)c2cccs2)cc(OC)c1`: the cell count in assay [1] was 306. Moreover, the inhibition in assay [1] is -14.2% (inactive); in assay [3] it was -201% (inactive); in assay [7] it was -38.7% (inactive); in assay [8] it was -64.2% (inactive). The inhibition of aggregation in assay [2] is 33% (inactive). The values for the nuclei count in assay [2] and in assay [3] were 82.6% and 96.7%, respectively. In addition, in assay [4], the fluorescence slope is -0.337 (inactive). In assay [5], the NADPH fluorescence slope is -4.5e-05 (inactive). Besides, the slope in assay [6] is 0.00448 (inactive).

As for `O=C(CCN1C(=O)COc2ccccc21)NCCN1CCN(c2cccc(Cl)c2)CC1`, the cell count in assay [1] came to 597. The inhibition in assay [1] is -3.6% (inactive); in assay [3], -68.5% (inactive); in assay [7], 7.8% (inactive); in assay [8] it was 7.33% (inactive). For the same compound, the inhibition of aggregation in assay [2] was 0.2% (inactive). For the same compound, the results for the nuclei count in assay [2] and in assay [3] were 88.9% and 112%, respectively. Further, in assay [4], the fluorescence slope is -0.602 (inactive). In addition, the NADPH fluorescence slope in assay [5] is -2.6e-06 (inactive). Also, the slope in assay [6] was 0.00502 (inactive).

In the case of `N#Cc1c(NC(NC(=O)c2ccco2)C(=O)c2ccccc2)sc2c1CCCC2` (centres undefined), the cell count in assay [1] was 415. The inhibition was -6% (inactive) in assay [1], -31.6% (inactive) in assay [3], 5.59% (inactive) in assay [7] and 22.2% (inactive) in assay [8]. The inhibition of aggregation in assay [2] was -7.6% (inactive). Further, the nuclei count was determined as 118% in assay [2] and 121% in assay [3]. Also, the fluorescence slope in assay [4] was -0.369 (inactive). The NADPH fluorescence slope in assay [5] was 9.4e-06 (inactive). For the same compound, in assay [6], the slope is 0.00297 (inactive).

Turning to `CCOc1ccc(NC(=O)C(C)Sc2nnc(C)n2C)cc1` (centres undefined), the cell count in assay [1] is 574. Besides, the inhibition in assay [1] is -9.5% (inactive); in assay [3] it was -33.5% (inactive); in assay [7], -2.49% (inactive); in assay [8], 20.8% (inactive). For the same compound, in assay [2], the inhibition of aggregation is 19.3% (inactive). Moreover, the nuclei count in assay [2] came out at 74.5%; in assay [3] it was 119%. The fluorescence slope in assay [4] is -0.591 (inactive). Also, the NADPH fluorescence slope in assay [5] was -1.5e-05 (inactive). In addition, the slope in assay [6] is 0.00656 (inactive).

Consider `CCOC(=O)N1CCN(C(=O)CSc2nnc(-c3cc(OC)cc(OC)c3)o2)CC1`, for which the cell count in assay [1] worked out at 228. Moreover, the inhibition was 8.2% (inactive) in assay [1], -54.1% (inactive) in assay [3], 12.2% (inactive) in assay [7] and 29.1% (inactive) in assay [8]. Further, the inhibition of aggregation in assay [2] was -10.3% (inactive). For the same compound, the results for the nuclei count in assay [2] and in assay [3] were 67.5% and 99.6%, respectively. Besides, the fluorescence slope in assay [4] is -0.398 (inactive). The NADPH fluorescence slope in assay [5] is -5.6e-05 (inactive). In assay [6], the slope was 0.00254 (inactive).

In general, inhibition refers to the relative decrease from the control value, in per cent.
